Experimental data published in PubChem BioAssay (EPA / NIEHS).
Records with an inconclusive call do not appear. Calls of active or inactive are those of the source. How the source made its calls: active means hit-call score of the fitted dose curve at least 0.9, where 1 is the maximum; inconclusive means response in the unintended direction; inactive means score below 0.9.

Columns and labels:
[1] = TOX21_p53_BLA_p2_viability: Viability Assessment in the Tox21 HCT-116 p53 Agonism Beta-lactamase Assay, Phase 2 (AID 2283591);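 further: actives lower the ATP signal meaning cytotoxicity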
Procedure, shortened: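 HCT116 p53-bla cells, 4000/well, dosed after 5 h plating (217-fold dilution of DMSO stocks) and incubated 16 h at 37C. Viability taken as cellular ATP by CellTiter-Glo luminescence after 30 min RT; signal loss marks cytotoxicity.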

[2] = biological target: Cellular tumor antigen p53 (Homo sapiens) (UniProt P04637); assay: TOX21_p53_BLA_p2_ratio: Tox21 HCT-116 p53 Agonism Beta-lactamase Assay, Ratio, Phase 2 (AID 2283592)
Procedure, shortened: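 Readout: blue/green (460/530 nm) FRET emission ratio after 2 h CCF4-AM loading at room temperature, excitation 405 nm. HCT116 p53 bla cells, 16 h compound exposure at 37C, 5% CO2; agonist direction fitted against DMSO baseline.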

[3] = biological target: Cellular tumor antigen p53 (Homo sapiens) (UniProt P04637); assay: TOX21_p53_BLA_p3_ratio: Tox21 HCT-116 p53 Agonism Beta-lactamase Assay, Ratio, Phase 3 (AID 2283596)
Procedure, shortened: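 Cells were seeded at 4000/well, rested 5 h at 37C, then dosed with DMSO compound solutions (217-fold dilution) for 16 h. CCF4-AM substrate was loaded for 2 h at room temperature, and the 460/530 nm emission ratio was fitted for gain of signal versus DMSO.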

[4] = TOX21_p53_BLA_p4_viability: Viability Assessment in the Tox21 HCT-116 p53 Agonism Beta-lactamase Assay, Phase 4 (AID 2283597);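 further: hits lower the luminescence signal meaning cytotoxicity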
Procedure, shortened: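 ATP content by CellTiter-Glo luminescence, 30 min RT, read after the beta-lactamase ratio step. Cells: HCT116, 4000/well, compound added after 5 h, exposure 16 h at 37C. Signal loss = reduced viability.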

[5] = biological target: Cellular tumor antigen p53 (Homo sapiens) (UniProt P04637); assay: TOX21_p53_BLA_p5_ratio: Tox21 HCT-116 p53 Agonism Beta-lactamase Assay, Ratio, Phase 5 (AID 2283599)
Procedure, shortened: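 HCT-116 p53-bla cells (4000/well) plated 5 h, dosed with compound (217-fold DMSO dilution) for 16 h at 37 C; CCF4-AM substrate 2 h at room temperature. Activity is the 460/530 nm emission ratio (405 nm excitation), fitted in gain-of-signal direction versus DMSO.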

[6] = TOX21_p53_BLA_p5_viability: Viability Assessment in the Tox21 HCT-116 p53 Agonism Beta-lactamase Assay, Phase 5 (AID 2283600)
Procedure, shortened: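 ATP luminescence (CellTiter-Glo, 30 min, RT) served as the viability read-out, with loss of signal indicating cytotoxicity. Compounds in DMSO were pinned at a 217-fold dilution onto 4000 cells/well and incubated 16 h, 37C.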

[7] = biological target: Cellular tumor antigen p53 (Homo sapiens) (UniProt P04637); assay: TOX21_p53_BLA_p4_ratio: Tox21 HCT-116 p53 Agonism Beta-lactamase Assay, Ratio, Phase 4 (AID 2283601)
Procedure, shortened: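 HCT-116 p53 beta-lactamase reporter cells (4000/well) preincubated 5 h, then compound (217-fold dilution of DMSO stock) for 16 h at 37C. CCF4-AM substrate added 2 h at room temperature; 460/530 nm emission ratio fitted upward versus DMSO.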

Measured: outcome

Chain of Cellular tumor antigen p53 (Homo sapiens) (P04637 whole entry, looked up): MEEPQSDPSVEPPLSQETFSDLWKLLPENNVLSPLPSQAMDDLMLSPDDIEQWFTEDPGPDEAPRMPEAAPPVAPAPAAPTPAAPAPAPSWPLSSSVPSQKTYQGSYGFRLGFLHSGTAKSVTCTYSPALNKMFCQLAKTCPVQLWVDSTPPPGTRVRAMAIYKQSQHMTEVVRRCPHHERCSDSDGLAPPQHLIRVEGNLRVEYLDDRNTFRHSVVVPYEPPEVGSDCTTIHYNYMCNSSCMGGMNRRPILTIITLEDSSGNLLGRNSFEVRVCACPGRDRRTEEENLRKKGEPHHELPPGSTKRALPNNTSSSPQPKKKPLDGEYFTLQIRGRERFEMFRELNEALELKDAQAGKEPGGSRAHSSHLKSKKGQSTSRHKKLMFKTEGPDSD

CCCC(CCC)C(=O)OC1C[C@H]2CC[C@@H](C1)[N+]2(C)C (some centres undefined)
inactive: [1] | [2] | [3] | [4] | [5] | [6] | [7]

NC(=O)[C@H]1O[C@@H](O)[C@H](O)[C@@H](O)[C@@H]1O
inactive: [1] | [2] | [3] | [4] | [5] | [6]

O=C1O[C@H](CO)[C@@H](O)[C@H](O)[C@H]1O
inactive: [1] | [2] | [3] | [4] | [5] | [6] | [7]

CNC[C@H](O)c1ccc(O)c(O)c1
inactive: [1] | [2] | [3] | [4] | [5] | [6] | [7]

CCCCCN(CCCCC)C(=O)C(CCC(=O)O)NC(=O)c1ccc(Cl)c(Cl)c1 (centres undefined)
inactive: [1] | [2] | [3] | [4] | [5] | [6] | [7]

NCc1ccccc1CC(=O)N[C@@H]1C(=O)N2C(C(=O)O)=C(CSc3nnnn3CC(=O)O)CS[C@H]12
inactive: [1] | [2] | [3] | [4] | [5] | [6]

CC(=O)Oc1cccc(O)c1
inactive: [1] | [2] | [3] | [4] | [5] | [6]

O=CC(=O)c1ccccc1
inactive: [1] | [2] | [3] | [4] | [5] | [6] | [7]

CC1=Nc2ccccc2C1(C)C
inactive: [1] | [2] | [3] | [4] | [5] | [6] | [7]

O=C(O)Cc1sc(-c2ccccc2)nc1-c1ccc(Cl)cc1
inactive: [1] | [2] | [3] | [4] | [5] | [6] | [7]

Cc1ccccc1C(=O)N1CC/C(=N\OS(=O)(=O)O)c2ccc(Cl)cc21
inactive: [1] | [2] | [3] | [4] | [5] | [6] | [7]

CCCCCCOc1ccccc1C(N)=O
inactive: [1] | [2] | [3] | [4] | [5] | [6]

NS(=O)(=O)c1cc2c(cc1C(F)(F)F)NCNS2(=O)=O
inactive: [1] | [2] | [3] | [4] | [5] | [6]

Cc1ccc([N+](=O)[O-])cc1Cl
inactive: [1] | [2] | [3] | [4] | [5] | [6]

ClC(Cl)(Cl)c1ccc(C(Cl)(Cl)Cl)cc1
inactive: [1] | [2] | [3] | [4] | [5] | [6]

Clc1nnc(Cl)c2ccccc12
inactive: [1] | [2] | [3] | [4] | [5] | [6]
